# Inconclusive results are not listed. Where a call stands in place of a potency, no number is given. A number with no mark means an inactive call. The source made the active and inactive calls. Calls come from the whole dose curve; as a rule, active = well fitted curve in the direction sought with a large enough effect; inconclusive = small, poorly fitted or top-dose-only effect, or another doubt; inactive = no such curve, though single readings can be large; an effect the other way counts as inactive or inconclusive.
# Legend:
# CRL-7250 = normal cell line; test: Cytotoxic Profiling of Annotated Libraries Using Quantitative High-Throughput Screening (AID 1296008); conditions: Five cell lines viability, CellTiter-Glo ATP luminescence, 48-72 h; max response: stronger effect = lower value; note: nearly all actives have a fitted effect of over 60% in size; note: potency is the fitted concentration of half-maximal effect
# Method in brief: (§1)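 Cytotoxicity was measured as CellTiter-Glo ATP luminescence, read after 10 min at room temperature. Compound treatment of the cells lasted 48 or 72 hr at 37 degrees Celsius in a qHTS format.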
# HEK293 = test: as above; conditions: Five cell lines viability, CellTiter-Glo ATP luminescence, 48-72 h; max response: stronger effect = lower value
# Method in brief: as §1
# HaCat = test: as above; conditions: Five cell lines viability, CellTiter-Glo ATP luminescence, 48-72 h; max response: stronger effect = lower value
# Method in brief: as §1
# KB-3-1 = test: as above; conditions: Five cell lines viability, CellTiter-Glo ATP luminescence, 48-72 h; max response: stronger effect = lower value
# Method in brief: as §1
# NIH3T3 [1] = test: as above; conditions: Five cell lines viability, CellTiter-Glo ATP luminescence, 48-72 h; max response: stronger effect = lower value
# Method in brief: as §1
# NIH3T3 [2] = test: qHTS assay to identify novel small-molecules to repurpose for Merkel cell carcinoma treatment (AID 1296009); conditions: MCC and control cell lines, CellTiter-Glo viability, 72 h; at 44.8 µM (top of the series) unless noted; note: nearly all actives have a fitted effect of over 60% in size
# Method in brief: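 After compound transfer in DMSO, plates were kept 72 hr at 37 degree celsius. Luminescent ATP signal from CellTiter-Glo served as viability measure, normalized against DMSO and no-cell controls.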
# C33A = test: Primary qHTS to identify gynecologic anti-cancer compounds using libraries of approved drugs and bioactive compounds (AID 1345084); conditions: Gynecologic cancer cell panel viability, ATPlite luminescence, 48 h; series mostly up to 57.5 µM; note: nearly all actives have a fitted effect of over 55% in size
# Method in brief: (§2)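 Measured: luminescence after ATPlite addition (15 min, RT). Exposure: 48 h, 37 C, 5% CO2.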
# CAOV3 = test: as above; conditions: Gynecologic cancer cell panel viability, ATPlite luminescence, 48 h; series mostly up to 57.5 µM
# Method in brief: as §2
# CASKI = test: as above; conditions: Gynecologic cancer cell panel viability, ATPlite luminescence, 48 h; series mostly up to 57.5 µM
# Method in brief: as §2
# Es-2 = test: as above; conditions: Gynecologic cancer cell panel viability, ATPlite luminescence, 48 h; series mostly up to 57.5 µM
# Method in brief: as §2
# HeLa = test: as above; conditions: Gynecologic cancer cell panel viability, ATPlite luminescence, 48 h; series mostly up to 57.5 µM
# Method in brief: as §2
# Hek293T = test: as above; conditions: Gynecologic cancer cell panel viability, ATPlite luminescence, 48 h, control line for the selectivity index; series mostly up to 57.5 µM
# Method in brief: as §2
# JEG-3 = test: as above; conditions: Gynecologic cancer cell panel viability, ATPlite luminescence, 48 h; series mostly up to 57.5 µM
# Method in brief: as §2
Structure (SMILES),max response (CRL-7250) [%],max response (HEK293) [%],max response (HaCat) [%],outcome (KB-3-1),outcome (NIH3T3 [1]),outcome (NIH3T3 [2]),Potency (C33A),Potency (CAOV3),outcome (CASKI),Potency (Es-2),Potency (HeLa),Potency (Hek293T),Potency (JEG-3),outcome (CRL-7250),max response (KB-3-1) [%],Potency (HEK293)
CC1(C)[C@@H]2CC=C(CO[C@@H]3O[C@H](CO[C@@H]4OC[C@H](O)[C@H](O)[C@H]4O)[C@@H](O)[C@H](O)[C@H]3O)[C@H]1C2,0.583,2.49,-0.954,inactive,inactive,inactive [at 17.4 µM],inactive,inactive,inactive,inactive,inactive,inactive,inactive,–,–,–
CC(CCO)CCC1C2(C)CCCC(C)(C)C2CC[C@@]1(C)O (some centres undefined),–,-13.3,-19.9,–,inactive,inactive,inactive,inactive,inactive,inactive,inactive,inactive,inactive,inactive,7.08,–
CC(C/C=C/C(C)(C)O)C1CCC(C)(O)C(O)C1 (centres undefined),–,2.47,0.0762,inactive,inactive,inactive,inactive,inactive,inactive,inactive,inactive,inactive,inactive,inactive,–,–
CC1=C2C(=O)C=C(CO)C2[C@H]2OC(=O)[C@H](C)[C@@H]2[C@@H](OC(=O)Cc2ccc(O)cc2)C1 (some centres undefined),–,-2.2,3.29,inactive,inactive,inactive [at 17.4 µM],inactive,inactive,inactive,inactive,inactive,inactive,inactive,inactive,–,–
CC[C@@H](Nc1c(Nc2cccc(C(=O)N(C)C)c2O)c(=O)c1=O)c1ccc(C)o1,–,0.867,-4.91,inactive,inactive,inactive,inactive,inactive,inactive,inactive,inactive,inactive,inactive,inactive,–,–
Cc1nc2cc(-c3cc(F)cc(C#N)c3)ccc2s1,-5.31,-12.9,-10.9,–,inactive,inactive,inactive,inactive,inactive,inactive,inactive,inactive,inactive,–,0.518,–
COc1c(-c2ccc(O)cc2)cc(OC)c2c1oc1cc(O)c(OC3OC(CO)C(O)C3O)cc12 (centres undefined),-0.713,-3.64,-7.87,inactive,inactive,inactive [at 17.4 µM],inactive,inactive,inactive,inactive,inactive,inactive,inactive,–,–,–
C=C1C(O)CC2C(C(=O)O)=COC(O[C@@H]3O[C@H](COC(=O)c4ccc(O)cc4)[C@@H](O)[C@H](O)[C@H]3O)C12 (some centres undefined),–,-1.77,2.09,inactive,inactive,inactive [at 17.4 µM],inactive,inactive,inactive,inactive,inactive,inactive,inactive,inactive,–,–
CC1(C)CCCC2(C)c3c4c(c(=O)oc(=O)c3=CCC12)=CCC1C(C)(C)CCCC41C (centres undefined),-2.61,2.74,0.0105,inactive,inactive,inactive [at 17.4 µM],inactive,inactive,inactive,inactive,inactive,inactive,inactive,–,–,–
Cc1cn2cc(CC(=O)N3CCC4(CC3)CN(Cc3ccc(-n5nccn5)cc3Cl)C4)nc2s1,2.68,–,2.32,–,inactive,inactive,inactive,inactive,inactive,inactive,inactive,inactive,inactive,–,0.0455,16.4 µM (active)
CN1C(=O)N(c2cc(Cl)cc(Cl)c2)C(=O)[C@@]1(C)Cc1ccc(Br)cc1,-11.1,-15.8,-27.7,–,inactive,inactive,inactive,inactive,inactive,inactive,inactive,inactive,inactive,–,3.14,–
CC/C=C/C(O)C(O)C1=C(C)C(=O)C2(O1)C(=O)NC(OC)(C(=O)c1ccccc1)C2O (centres undefined),0.865,2.1,-3.32,inactive,inactive,inactive [at 17.4 µM],inactive,inactive,inactive,inactive,inactive,inactive,inactive,–,–,–
O=C(O)c1ccnc2cc(-c3nc4ccccc4n3CCN3CCCCC3)sc12,1.05,2.48,-0.587,–,inactive,inactive,inactive,inactive,inactive,inactive,inactive,inactive,inactive,–,2.06,–
